“And” between values parts separate entries of the source, which are not always exact repeats. Identical values can stand only once. The source made the active and inactive calls. Rule for the calls: active = hit-call score of the fitted dose curve at least 0.9, where 1 is the maximum; inactive = score below 0.9.
Assays:
[1] = target: Transcription factor E2F1 (Homo sapiens) (UniProt Q01094); experiment: ATG_E2F_CIS: Attagene CIS-FACTORIAL HepG2 Assay for human E2F Transcription Factor 1 (AID 2282935); conditions: HepG2 Attagene cis-reporter, E2F reporter RNA transcripts; actives raise or lower the signal
Procedure, shortened: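 Cis-element reporter mRNA induction in transiently transfected HepG2, 24 h exposure. Activity fitted in both directions relative to DMSO negative control.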

[2] = ATG_E_Box_CIS: Attagene CIS-FACTORIAL HepG2 Assay for human Enhancer Box (E-box) (AID 2282936); conditions: HepG2 E-box cis-reporter transcription, actives raise or lower the signal
Procedure, shortened: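 Cells: HepG2 (human liver), transient MRTU transfection. Exposure 24 h. RNA → oligo(dT) RT → PCR → 6-FAM label → HpaI → CE. Activity fitted both directions relative to DMSO.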

[3] = ATG_EGR_CIS: Attagene CIS-FACTORIAL HepG2 Assay for human Early Growth Response 1 (EGR1) (AID 2282938); conditions: HepG2 Attagene CIS-FACTORIAL EGR reporter mRNA; actives raise or lower the signal
Procedure, shortened: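 Fluorescent capillary-electrophoresis signal of reporter cDNA fragments serves as read-out. HepG2 cells bear transiently transfected cis-promoter reporter units and are exposed 24 h; gain- or loss-of-signal is fitted against DMSO.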

[4] = ATG_M_19_CIS: Attagene CIS-FACTORIAL HepG2 Assay for M19 Transcription Factor (Internal Marker) (AID 2282939); conditions: HepG2 Attagene CIS-FACTORIAL M19 internal marker reporter; actives raise or lower the signal
Procedure, shortened: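 Internal marker readout, fitted in both directions against DMSO, from HepG2 cells carrying transfected cis-element reporter constructs; RT-PCR and capillary electrophoresis of reporter mRNA after 24 h exposure.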

[5] = ATG_ERE_CIS: Attagene CIS-FACTORIAL HepG2 Assay for Estrogen Response Element (ERE) (AID 2282940); conditions: HepG2 ERE cis-reporter, Attagene RNA transcript; actives raise or lower the signal
Procedure, shortened: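 After 24 h compound treatment, RNA from transfected HepG2 cells was reverse-transcribed, reporter cDNA PCR-amplified, FAM-labelled, HpaI-cut and resolved by capillary electrophoresis. ERE-driven cis reporter transcripts reflect endogenous factors; gain or loss scored against DMSO.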

[6] = ATG_Ets_CIS: Attagene CIS-FACTORIAL HepG2 Assay for human Erythroblast Transformation Specific (ETS) (AID 2282941); conditions: HepG2 ETS cis-reporter transcription, actives raise or lower the signal
Procedure, shortened: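 After transient cis-reporter transfection, HepG2 cells receive test chemical for 24 h. Reporter mRNA levels, measured by RT-PCR and capillary electrophoresis fluorescence, are analysed bidirectionally relative to the DMSO baseline.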

[7] = target: Hepatocyte nuclear factor 3-beta (Homo sapiens) (UniProt Q9Y261); experiment: ATG_FoxA2_CIS: Attagene CIS-FACTORIAL HepG2 Assay for human Forkhead box A2 (FOXA2) (AID 2282942); conditions: HepG2 cis-reporter transcription factor activity, 24 h; actives raise or lower the signal
Procedure, shortened: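 Fluorescence signal of reporter cDNA fragments, separated by capillary electrophoresis, reflects endogenous transcription factor activity in transfected HepG2 after 24 h. Both increases and decreases fitted against DMSO.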

[8] = ATG_FoxO_CIS: Attagene CIS-FACTORIAL HepG2 Assay for human Forkhead box O (FoxO) (AID 2282943); conditions: HepG2 Attagene cis-reporter, FoxO element, mRNA; actives raise or lower the signal
Procedure, shortened: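 Endogenous transcription factor activity read from multiplexed cis-promoter reporter transcripts in transiently transfected HepG2, 24 h after dosing. Reporter RNA measured via RT-PCR plus capillary electrophoresis of FAM-labeled products; gain or loss relative to DMSO.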

[9] = ATG_GATA_CIS: Attagene CIS-FACTORIAL HepG2 Assay for human GATA Binding Protein (AID 2282944); conditions: HepG2 GATA cis-element reporter, Attagene multiplex mRNA; actives raise or lower the signal
Procedure, shortened: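 Reporter transcripts from a GATA cis-regulated unit, among multiplexed reporters in transfected HepG2 cells, were measured by RT-PCR with capillary electrophoresis after 24 h dosing. Induction or loss scored relative to DMSO.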

Transcription factor E2F1 (Homo sapiens), sequence (Q01094 whole entry, looked up): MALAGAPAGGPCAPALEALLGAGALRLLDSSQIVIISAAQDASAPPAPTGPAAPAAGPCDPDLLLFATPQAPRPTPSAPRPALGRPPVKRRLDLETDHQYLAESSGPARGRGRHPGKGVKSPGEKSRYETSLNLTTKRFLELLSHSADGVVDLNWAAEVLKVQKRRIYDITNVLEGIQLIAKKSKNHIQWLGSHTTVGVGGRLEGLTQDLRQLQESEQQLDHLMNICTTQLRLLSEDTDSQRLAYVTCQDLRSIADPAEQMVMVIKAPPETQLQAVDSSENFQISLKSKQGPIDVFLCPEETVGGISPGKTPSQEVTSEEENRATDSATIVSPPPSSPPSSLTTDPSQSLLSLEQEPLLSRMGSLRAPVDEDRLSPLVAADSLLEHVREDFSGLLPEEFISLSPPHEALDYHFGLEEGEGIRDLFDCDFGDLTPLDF
Hepatocyte nuclear factor 3-beta (Homo sapiens), sequence (Q9Y261 whole entry, looked up, the tested form may be a part): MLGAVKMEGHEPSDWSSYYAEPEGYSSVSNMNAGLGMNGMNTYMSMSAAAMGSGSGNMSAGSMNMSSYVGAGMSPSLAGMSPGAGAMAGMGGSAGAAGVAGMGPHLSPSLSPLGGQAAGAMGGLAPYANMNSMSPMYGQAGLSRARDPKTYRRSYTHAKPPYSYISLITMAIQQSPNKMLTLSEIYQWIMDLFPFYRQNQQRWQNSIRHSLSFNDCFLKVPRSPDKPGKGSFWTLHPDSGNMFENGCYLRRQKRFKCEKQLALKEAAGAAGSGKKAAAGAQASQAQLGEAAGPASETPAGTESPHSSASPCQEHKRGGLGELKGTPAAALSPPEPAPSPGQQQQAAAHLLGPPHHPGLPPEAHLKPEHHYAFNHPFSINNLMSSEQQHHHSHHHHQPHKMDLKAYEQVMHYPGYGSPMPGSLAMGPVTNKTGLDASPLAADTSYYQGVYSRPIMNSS

Compound | outcome [1] | outcome [2] | outcome [3] | outcome [4] | outcome [5] | outcome [6] | outcome [7] | outcome [8] | outcome [9] | AC50 [2] | AC50 [5] | AC50 [3] | AC50 [8]
Cc1cccc(N(C)C)c1 | inactive | inactive | inactive | inactive | inactive | inactive | inactive | inactive | inactive | – | – | – | –
FC(F)(F)C(F)(F)C(F)(F)CI | inactive | inactive | inactive | inactive | inactive | inactive | inactive | inactive | inactive | – | – | – | –
O[Si](c1ccccc1)(c1ccccc1)c1ccccc1 | inactive | – | inactive | inactive | – | inactive | inactive | inactive | inactive | 15.8 µM (active) | 12.8 µM (active) | – | –
C=CC(=O)OCC(F)(F)C(F)(F)C(F)(F)C(F)(F)COC(=O)C=C | inactive | – | – | inactive | inactive | inactive | inactive | inactive | inactive | 34.9 µM (active) | – | 63 µM (active) | –
CC(C)=CCCC(C)CCOC(=O)C(C)C (configuration not stated) | inactive | inactive | inactive | inactive | inactive | inactive | inactive | inactive | inactive | – | – | – | –
O=C(OCCOCCOCCOC(=O)c1ccccc1)c1ccccc1 | inactive | inactive | inactive | inactive | – | inactive | inactive | inactive | inactive | – | 0.62 µM (active) | – | –
O=C(O)C(F)(F)C(F)(F)C(F)(F)C(F)(F)C(F)(F)C(F)(F)C(F)(F)C(F)(F)Cl | inactive | inactive | – | inactive | – | inactive | inactive | inactive | inactive | – | 15.4 µM (active) and 21.7 µM (active) | 50 µM (active) and 64.8 µM (active) | –
CC/C=C\CCOC(=O)c1ccccc1 | inactive | inactive | inactive | inactive | inactive | inactive | inactive | inactive | inactive | – | – | – | –
FC(F)(Br)C(F)(F)C(F)(F)C(F)(F)C(F)(F)C(F)(F)Br | inactive | inactive | inactive | inactive | – | inactive | inactive | inactive | inactive | – | 8.15 µM (active) | – | –
CCCCCCCOC(=O)c1ccccc1C(=O)OCCCCCCC | inactive | inactive | inactive | inactive | inactive | inactive | inactive | inactive | inactive | – | – | – | –
FC(F)(F)C(F)(F)C(F)(F)C(F)(F)C(F)(F)C(F)(F)C(F)(F)I | inactive | inactive | inactive | inactive | – | inactive | inactive | inactive | inactive | – | 5.59 µM (active) | – | –
CC/C=C\CCOC(C)=O | inactive | inactive | inactive | inactive | inactive | inactive | inactive | inactive | inactive | – | – | – | –
CO[Si](OC)(c1ccccc1)c1ccccc1 | inactive | inactive | inactive | inactive | – | inactive | inactive | inactive | inactive | – | 72.8 µM (active) | – | –
C=CC(=O)OCC(F)(F)C(F)(F)C(F)(F)C(F)(F)C(F)(F)C(F)(F)C(F)(F)F | inactive | inactive | inactive | inactive | – | inactive | inactive | inactive | inactive | – | 21 µM (active) | – | –
FC(F)(F)C(F)(F)C(F)(F)C(F)(F)C(F)(F)C(F)(F)CCS | inactive | inactive | inactive | inactive | – | inactive | inactive | inactive | inactive | – | 26.4 µM (active) | – | –
CC(C)c1ccccc1N | inactive | inactive | inactive | inactive | inactive | inactive | inactive | – | inactive | – | – | – | 152 µM (active)
OCC(F)(F)C(F)(F)C(F)(F)C(F)(F)C(F)(F)C(F)F | inactive | inactive | inactive | inactive | – | inactive | inactive | inactive | inactive | – | 6.1 µM (active) | – | –

Compound | outcome [1] | outcome [2] | outcome [3] | outcome [4] | outcome [5] | outcome [6] | outcome [7] | outcome [8] | outcome [9] | AC50 [2] | AC50 [5] | AC50 [3] | AC50 [8]
FC(F)(F)C(F)(F)C(F)(F)C(F)(F)C(F)(F)C(F)(F)C(F)(F)Br | inactive | inactive | inactive | inactive | inactive | inactive | inactive | inactive | inactive | – | – | – | –
O=C(Cl)C(F)(F)C(F)(F)C(F)(F)C(F)(F)C(F)(F)C(F)(F)C(F)(F)C(F)(F)F | inactive | inactive | inactive | inactive | inactive | inactive | inactive | inactive | inactive | – | – | – | –
c1ccc(B(c2ccccc2)c2ccccc2)cc1 | inactive | – | inactive | inactive | – | inactive | inactive | inactive | inactive | 160 µM (active) | 9.96 µM (active) | – | –
O=C(O)C(F)(F)C(F)(F)OC(F)(F)F | inactive | inactive | inactive | inactive | inactive | inactive | inactive | inactive | inactive | – | – | – | –
FC(F)(F)C(F)(F)C(F)(F)C(F)(F)C(F)(F)C(F)(F)CC1CO1 (configuration not stated) | inactive | inactive | inactive | inactive | inactive | inactive | inactive | inactive | inactive | – | – | – | –
Nc1cc(Cl)c(N)c(Cl)c1 | inactive | inactive | inactive | inactive | – | inactive | inactive | inactive | inactive | – | 7.29 µM (active) | – | –
FC1CC(F)(F)C(F)(F)C1(F)F (configuration not stated) | inactive | inactive | inactive | inactive | inactive | inactive | inactive | inactive | inactive | – | – | – | –
CNC(=S)NC | inactive | inactive | inactive | inactive | inactive | inactive | inactive | inactive | inactive | – | – | – | –
O=S(=O)(OCCOC(F)(F)F)C(F)(F)F | inactive | inactive | inactive | inactive | inactive | inactive | inactive | inactive | inactive | – | – | – | –
OCC(F)(F)C(F)(F)C(F)(F)F | inactive | inactive | inactive | inactive | inactive | inactive | inactive | inactive | inactive | – | – | – | –
CC(C)(C)c1ccc(OC2CCCCC2O)cc1 (configuration not stated) | inactive | inactive | inactive | inactive | inactive | inactive | inactive | inactive | inactive | – | – | – | –
O=C(O)C(F)(OC(F)(F)C(F)(OC(F)(F)C(F)(OC(F)(F)C(F)(F)C(F)(F)F)C(F)(F)F)C(F)(F)F)C(F)(F)F (configuration not stated) | inactive | inactive | inactive | inactive | inactive | inactive | inactive | inactive | inactive | – | – | – | –
CN(C)Cc1ccccc1O | inactive | inactive | inactive | inactive | inactive | inactive | inactive | inactive | inactive | – | – | – | –
FC(F)(F)C(F)(F)C(F)(F)C(F)(F)C(F)(F)C(F)(F)C(F)(F)C(F)(F)CCS | inactive | inactive | inactive | inactive | inactive | inactive | inactive | inactive | inactive | – | – | – | –
Nc1ccc(S(=O)(=O)Nc2nccs2)cc1 | inactive | inactive | inactive | inactive | inactive | inactive | inactive | inactive | inactive | – | – | – | –
CCCCNc1ccccc1 | inactive | inactive | inactive | inactive | inactive | inactive | inactive | inactive | inactive | – | – | – | –

— PubChem BioAssay (EPA / NIEHS)
